# CYP2C19 inhib = human CYP2C19 inhibition; P33261; CYP2C19 Supersomes, luciferin-H EGE luminescence, 30 min; inhibition, % at 5 µM; 96,000 compounds, 21% hits;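 active means CYP2C19 inhibition above a set limit at 5 µM in the primary screen, cut at about 50% in these data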;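 further: plate controls were negative control wells for no effect and 2.5 mM tranylcypromine positive control for full effect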
# Target sequence (P33261 whole entry, looked up): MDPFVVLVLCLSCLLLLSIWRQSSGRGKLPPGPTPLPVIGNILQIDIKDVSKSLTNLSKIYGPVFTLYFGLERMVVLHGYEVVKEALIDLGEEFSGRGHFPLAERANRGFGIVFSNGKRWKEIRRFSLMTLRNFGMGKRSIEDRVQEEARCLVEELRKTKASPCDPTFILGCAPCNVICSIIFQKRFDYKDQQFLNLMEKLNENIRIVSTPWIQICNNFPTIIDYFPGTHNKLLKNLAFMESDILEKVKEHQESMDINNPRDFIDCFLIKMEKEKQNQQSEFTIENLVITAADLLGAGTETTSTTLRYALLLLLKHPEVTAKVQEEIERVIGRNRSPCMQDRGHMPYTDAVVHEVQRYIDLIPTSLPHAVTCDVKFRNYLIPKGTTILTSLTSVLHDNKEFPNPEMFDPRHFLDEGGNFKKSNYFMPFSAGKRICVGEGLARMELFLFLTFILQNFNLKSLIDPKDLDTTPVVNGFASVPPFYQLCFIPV
# CYP2C19 act = activators of human cytochrome P450 2C19; activation factor at 5 µM; recombinant CYP2C19, luciferin-H EGE luminescence; stronger effect = higher value; 0 = fully inhibited enzyme, 1 = untreated enzyme; AID 1025; 96,000 tested, under 10 active;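 active means activation factor of at least 2 at 5 µM in the primary screen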;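 further: 0 = wells with 2.5 mM tranylcypromine and 1 = vehicle-only wells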
# E-sel TNF inh = TNF alpha driven E-selectin expression inhibition; HUVEC TNFa-induced E-selectin immunofluorescence, high content; inhibition, % at 2 µM; 120,000 compounds, 0.71% hits; AID 1246;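 active means inhibition above the batch mean plus 3 SD, and confirmed as a hit on visual image review, cut at about 43% in these data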;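 further: 0% = TNF-stimulated DMSO wells and 100% = unstimulated control wells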
# cytoskel mod = alters cytoskeleton assembly in HUVEC cells | HUVEC TNFa F-actin phalloidin imaging, high content | inhibition, % at 2 µM | 91,000 compounds, 0.18% hits | AID 836;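 active means inhibition above the batch mean plus 3 SD and confirmed as a hit by visual image inspection, cut at about 30% in these data, passing the limit was not always enough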
# CYP2C9 inh = inhibitors of human CYP2C9. P11712. CYP2C9 Supersomes, luciferin-H conversion, luminescence. inhibition, % at 5 µM. 96,000 compounds, 20% hits. AID 777;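 active means blocking of liver enzyme CYP2C9 beyond about 50% at 5 µM, limit read from the data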
# CYP2C9 act = increases human cytochrome P450 2C9 activity. activation factor at 5 µM. 96,000 compounds, 1.4% hits. P11712. recombinant CYP2C9, luciferin-H conversion, luminescence; stronger effect = higher value; factor 1 = untreated enzyme, 0 = blocked;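 active means activation factor of 2 or more for CYP2C9 at a 5 µM dose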;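 further: 0 = sulfaphenazole-blocked wells and 1 = vehicle-only wells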
# Numbers without * were called inactive; . = no result shown. Rows were chosen to be rich in hits. Some 22% of all compounds tested hit in one or more screens of this group.
SMILES,CYP2C19 inhib,CYP2C19 act,E-sel TNF inh,cytoskel mod,CYP2C9 inh,CYP2C9 act
N#CC1=C(N)Oc2n[nH]c(-c3ccccc3)c2C1c1cccc(OC(=O)N2CCOCC2)c1 (stereo not drawn),18.8,0.8,-7.0,-3.7,56.8*,0.4
Fc1ccc(-n2c(Cc3ccccc3)nnc2SCc2nc(-c3cccs3)no2)cc1,44.1,0.6,-14.8,4.2,74.5*,0.3
COc1cc(-c2nnc(COC(=O)c3cc(C)nc4ccc(C)cc34)o2)cc(OC)c1OC,89.7*,0.1,9.4,-24.1,88.2*,0.1
Cc1csc(NC(=O)COc2ccc3c(C)cc(=O)oc3c2)n1,2.5,1,-9.7,-15.0,-27.9,1.3
CCc1ccccc1NC(=O)c1cc(-c2cccc(O)c2)on1,4.6,1,.,0.6,-379.0,4.8*
COC(=O)c1cc(OC)c(OC)cc1NC(=O)CSc1ccccc1,65.2*,0.3,-6.1,12.3,7.3,0.9
O=C1Oc2ccccc2C2(O)C3CCCCCC3C12 (stereo not drawn),95.0*,0.1,-57.5,-6.6,19.6,0.8
COC(=O)C(NNc1ccccc1C)(NC(=O)c1ccc(F)cc1)C(F)(F)F (stereo not drawn),78.9*,0.2,34.5,-3.8,53.8*,0.5
C=CCSc1nnc(NC(=O)c2nc(SCC)ncc2Cl)s1,-1.8,1,-0.1,4.8,33.9,0.7
Cc1cc(C)c(S(=O)(=O)Nc2ccccc2-c2ccccc2)c(C)c1,.,.,7.7,.,.,.
CCOC(=O)N1CCN(C(=O)c2ccc3nc(N4CCC(C)CC4)sc3c2)CC1,20.1,0.8,-2.4,-7.4,34.7,0.7
Cc1ccc(C2CC(c3ccc(Cl)cc3)n3nc(N)nc3N2)cc1 (stereo not drawn),11.0,0.9,21.2,.,6.4,0.9
O=C(O)CCC(=O)NC(c1ccccc1)c1ccccc1,.,.,-27.8,.,.,.
NC(=O)CSc1nnc(CCc2nc3ccccc3[nH]2)n1-c1ccccc1,.,.,-12.1,-9.0,.,.
CC(=O)Nc1c(C(=O)N2CCOCC2)cnn1-c1ccc(C)c(C)c1,9.1,0.9,-4.5,2.9,-4.3,1
NC(=O)c1ccc(NS(=O)(=O)c2ccccc2F)cc1,0.3,1,-14.6,.,13.3,0.9
COc1ccc(CCc2nc(C)ccc2O)cc1,82.7*,0.2,18.4,-6.6,65.7*,0.3
COc1ccc(-c2[nH]ncc2CN2CCSCC2)c(OC)c1,.,.,7.9,.,.,.
COc1ccc(OC)c(Nc2nc(-c3sc(NC(=O)CC(C)C)nc3C)cs2)c1,28.4,0.7,-10.0,-1.7,78.4*,0.2
COc1ccccc1CCNC(=O)CCSc1nc(-c2ccco2)cc(C(F)(F)F)n1,.,.,-13.6,5.7,.,.
C=CCN1C(=O)c2ccc(C(=O)OCC(=O)N(C)C3CCCCC3)cc2C1=O,.,.,-37.6,.,.,.
Cc1ccc(C(=O)Nc2ccon2)cc1S(=O)(=O)N1CCCCCC1,87.5*,0.1,10.1,-18.4,19.7,0.8
CCOc1ccccc1N1CCN(C(=O)c2cc3c(s2)CCC3)CC1,10.1,0.9,.,12.4,45.0,0.6
Cc1cc(C)c2nc(Cl)c(CN(Cc3ccco3)C(=O)Nc3ccccc3C)cc2c1,14.2,0.9,0.4,-50.3,75.4*,0.2
Cc1cccc(S(=O)(=O)NCCC(=O)OC(C)C(=O)NC(=O)NC2CCCCC2)c1 (stereo not drawn),13.9,0.9,.,29.2,56.3*,0.4
SMILES,CYP2C19 inhib,CYP2C19 act,E-sel TNF inh,cytoskel mod,CYP2C9 inh,CYP2C9 act
COc1ccccc1/C=C1/C(=O)N(c2cc(C)cc(C)c2)C(c2cccc([N+](=O)[O-])c2)S1(=O)=O (stereo not drawn),.,.,12.5,.,.,.
Cn1c2c(c(=O)n(C)c1=O)CN(CCN1CCNCC1)CN2,-18.2,1.2,5.6,20.9,-1.0,1
Cc1ccc2oc(=O)c3cnn(CC(=O)NCCC(C)C)c3c2c1,13.5,0.9,-22.3,.,18.0,0.8
Cc1cccc(NS(=O)(=O)c2cccc3nsnc23)c1,76.4*,0.2,0.7,14.6,13.0,0.9
CCCCNC(=S)NNC(=O)c1csc2ccccc12,62.2*,0.4,17.6,14.8,-70.8,1.7
O=C(COC(=O)[C@@H]1CCCN1S(=O)(=O)c1ccccc1F)c1ccccc1,.,.,9.2,.,.,.
CCCCN(CC)S(=O)(=O)c1ccc(C(=O)Nc2nnc(CSC)o2)cc1,-3.6,1,.,-19.6,81.8*,0.2
COc1ccc(Br)cc1CNC(=O)CCN1C(=O)COc2ccccc21,80.8*,0.2,-22.8,.,-7.9,1.1
C/C(=N\N1CCN(c2ccccc2)CC1)c1ccncc1,.,.,-13.8,.,.,.
N#Cc1nc(Cc2ccccc2)oc1N1CCN(c2cccc(Cl)c2)CC1,28.1,0.7,.,-29.0,42.1,0.6
c1cncc(-c2nnc(-c3cccnc3)nn2)c1,12.0,0.9,2.3,-11.0,1.7,1
CC(C)(C)NCCCCOc1ccccc1F,-1.8,1,.,17.1,1.6,1
C/C(=N\Nc1ccc([N+](=O)[O-])cc1[N+](=O)[O-])c1ccc(-n2nncc2C(C)(C)C)cc1,.,.,5.2,.,.,.
CC(NC(=O)c1ccc(F)cc1)c1nc2ccccc2n1Cc1ccccc1F (stereo not drawn),47.5,0.5,25.1,11.2,49.9,0.5
Cn1c(SCC2CCCCC2)nnc1-c1ccncc1,99.8*,0,-58.5,.,87.2*,0.1
CC(Sc1ccccc1)C(=O)Nc1ccccc1C(=O)N1CCOCC1 (stereo not drawn),12.4,0.9,19.4,5.8,10.3,0.9
CCOC(=O)c1ccc(CSc2nnc(N)s2)cc1,70.0*,0.3,-2.0,-2.9,65.0*,0.3
Cc1ccc(-n2c(SCC(=O)OC(C)C)nnc2-c2ccco2)cc1,23.1,0.8,18.4,6.2,-130.0,2.3*
COc1ccc(CCn2c(C)cc3c(c2=O)C(c2ccncc2)C(C#N)=C(N)O3)cc1OC (stereo not drawn),82.9*,0.2,-3.1,8.4,79.2*,0.2
COc1cc2c(cc1OC)C(C(=O)N1CCN(c3ccccc3)CC1)C(c1cccs1)N(C)C2=O (stereo not drawn),11.6,0.9,0.5,-3.3,7.0,0.9
CC1(c2ccc3noc(-c4ccc(F)cc4)c3c2)OCCO1,69.1*,0.3,8.5,8.8,13.5,0.9
O=C(CCc1ccccc1)Nc1ccccc1F,76.4*,0.2,.,-1.0,24.7,0.8
O=C(CCCCCN1C(=O)CCC1=O)Nc1ccc(Cl)c(C(F)(F)F)c1,69.4*,0.3,37.5,-21.1,30.4,0.7
Nc1ccc2oc3ccc(N)cc3c(=O)c2c1,27.2,0.7,.,-8.0,42.2,0.6
Cn1c(SCCCC(=O)c2ccc(Br)cc2)nnc1-c1ccncc1,74.8*,0.3,16.1,-7.3,93.0*,0.1
SMILES,CYP2C19 inhib,CYP2C19 act,E-sel TNF inh,cytoskel mod,CYP2C9 inh,CYP2C9 act
CCN(C(=O)CCCC(=O)N(CC)c1ccccc1)c1ccccc1,.,.,-0.4,.,.,.
c1cnc2ccc(C(c3nnnn3C3CCCCC3)N3CCN4CCCC4C3)cc2c1 (stereo not drawn),-0.6,1,12.4,-0.2,68.8*,0.3
CCN(CC)C(=O)C1CCCN(c2ccc([N+](=O)[O-])cc2/C=N/NC(=O)c2cccc(O)c2)C1 (stereo not drawn),89.2*,0.1,22.8,9.1,93.2*,0.1
CC1(C)CC(CC(=O)O)CC(C)(C)N1,.,.,10.2,.,.,.
Cc1cc(OCc2ccc(C(=O)n3cccn3)o2)ccc1Cl,.,.,-13.9,-5.4,.,.
Fc1ccccc1OCCCCCCN1CCCC1,14.4,0.9,-26.4,23.8,12.3,0.9
Cc1cc(NC(=O)c2ccccc2-c2ccccc2)ccc1Br,.,.,43.4,.,.,.

# Bioassay records as filed in PubChem.
